HPGD block – qHTS Assay for Inhibitors of HPGD (15-Hydroxyprostaglandin Dehydrogenase); 15-hydroxyprostaglandin dehydrogenase [NAD(+)] (Homo sapiens), P15428; purified HPGD, NADH fluorescence kinetic, PGE2 substrate; Potency, µM, inactives show at the top dose activity change, negative = inhibition, actives largely listed as inhibitors; 150,000 compounds, 4.3% hits; AID 894, 2007; further: potency means the concentration at half of the fitted maximal effect
Target sequence (P15428 whole entry, looked up): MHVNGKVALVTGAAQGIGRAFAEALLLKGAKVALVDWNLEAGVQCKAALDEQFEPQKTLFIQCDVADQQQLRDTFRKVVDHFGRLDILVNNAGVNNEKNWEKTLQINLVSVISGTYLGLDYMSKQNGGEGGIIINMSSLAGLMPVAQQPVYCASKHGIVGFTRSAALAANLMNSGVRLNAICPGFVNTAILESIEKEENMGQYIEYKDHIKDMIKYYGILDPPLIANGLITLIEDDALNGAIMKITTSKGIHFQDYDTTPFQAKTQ
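NADH formation kinetics: reaction with 30 uM PGE2 and 1 mM NAD+ (final), 20 nM enzyme, Tris-HCl pH 8 with Tween 20, after 15 min compound preincubation at room temperature. Fluorescence change, last versus first of five reads.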
NPSR antagonist – qHTS Assay for Antagonists of the Neuropeptide S Receptor: cAMP Signal Transduction. AID 1461, 2008. CHO-NPSR cells, cAMP TR-FRET, antagonist mode. 220,000 compounds, 1% hits. Potency, µM (titrated, usually from 38.3 µM), without a hit: at the highest dose activity change, negative = inhibition, actives largely listed as inhibitors; active means well fitted curve in the direction sought with a large enough effect; inconclusive means small, poorly fitted or top-dose-only effect, or another doubt; inactive means no such curve, though single readings can be large; an effect the other way counts as inactive or inconclusive; further: potency means the concentration at half of the fitted maximal effect; nearly all actives have a fitted effect of over 50% in size
ALDH1A1 block – qHTS Assay for Inhibitors of Aldehyde Dehydrogenase 1 (ALDH1A1). Purified ALDH1A1, NADH fluorescence, propionaldehyde substrate. 220,000 compounds, 7.3% hits. Aldehyde dehydrogenase 1A1 (Homo sapiens), P00352. Potency, µM (top dose mostly 75.3 µM), without a hit: top-dose activity, negative = inhibition, usual class: inhibitors. AID 1030, 2008;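 further: potency means the concentration at half of the fitted maximal effect; plate controls were no enzyme wells and a reference inhibitor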
PNC inhibitor – High Content Assay for Compounds that inhibit the Assembly of the Perinucleolar Compartment | PC3M PTB-GFP, PNC prevalence imaging, 16 h; stronger effect = lower value | activity change (PNC), negative = inhibition, % at 10 µM | 140,000 compounds, 3.1% hits;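 active means readout at or below -70, meaning at least 70% loss of cells showing the perinucleolar compartment, a nuclear body marking cancer cells; inconclusive means readout between -30 and a set limit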;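 further: plate controls were DMSO wells for no effect and camptothecin positive control wells for full effect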
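Compounds are pinned in duplicate onto adhered PC3M cells stably expressing GFP-tagged PTB and incubated 16 h at 37 C. Cells are then fixed, nuclei stained with Hoechst, and PNC-positive cells counted.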
IMPase Li cell – qHTS Assay for Identifying the Cell-Membrane Permeable IMPase Inhibitors: Potentiation with Lithium | CHO-M1 cells, IP1 TR-FRET (IP-One), carbachol + lithium | Potency, µM (top dose mostly 59.4 µM), for the others: at the highest dose activity, negative = IMPase inhibition, most hits filed as inhibitors | 210,000 compounds, 0.35% hits; active means well fitted curve in the direction sought with a large enough effect; inconclusive means small, poorly fitted or top-dose-only effect, or another doubt; inactive means no such curve, though single readings can be large; an effect the other way counts as inactive or inconclusive;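 further: IP1 builds up when IMPase is blocked and the TR-FRET signal falls; potency means the concentration at half of the fitted maximal effect; plate controls were basal vehicle for no effect and high inhibitor control for full effect; nearly all actives have a fitted effect of over 50% in size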
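Readout is a homogeneous TR-FRET IP1 immunoassay (Ex 320, Em 665 and 620), where raised cytosolic IP1 lowers signal. Cells were CHO-M1 treated 30 min at 37C with test compounds plus a little lithium; AC50 values came from Hill-equation fitting.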
IMPase inh – qHTS Assay for Identifying the Cell-Membrane Permeable IMPase Inhibitors. 120,000 tested, under 10 active. inhibition (IP1 accumulation), % at 46.1 µM. Inositol monophosphatase 1 (Rattus norvegicus), P97697. CHO-M1 cells, IP1 accumulation, HTRF TR-FRET ratio; active means well fitted curve in the direction sought with a large enough effect in the signal ratio, not every such curve was filed as active; inconclusive means small, poorly fitted or top-dose-only effect, or a change in a side signal; inactive means no such curve, though single readings can be large or run the other way; the % refers to the signal ratio;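 further: cells stimulated with carbachol in lithium chloride buffer; plate controls were DMSO basal wells for no effect and reference inhibitor wells for full effect; higher means more IMPase inhibition seen as more IP1 and lower FRET ratio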
Target sequence (P97697 whole entry, looked up): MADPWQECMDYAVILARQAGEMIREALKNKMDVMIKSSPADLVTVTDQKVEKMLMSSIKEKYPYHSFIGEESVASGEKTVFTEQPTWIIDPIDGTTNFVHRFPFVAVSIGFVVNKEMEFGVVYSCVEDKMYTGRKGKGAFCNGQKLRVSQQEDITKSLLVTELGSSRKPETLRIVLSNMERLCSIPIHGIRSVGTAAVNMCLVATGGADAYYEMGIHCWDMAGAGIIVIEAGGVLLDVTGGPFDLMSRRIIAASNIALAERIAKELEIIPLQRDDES
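The IP-One HTRF competitive assay in carbachol-stimulated CHO-M1 cells quantifies cellular IP1. Compounds spanned up to 46 uM final, and activity is expressed as AC50 from concentration-response fits of the ratio and donor data.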
* hit, by the source's call; ? = inconclusive; . = no result given; ! = not active in a repeat; [ ] = dose if it differs, or a comment. Sampled rows, rich in hits. Any-hit rate of the full collection: about 11%. Unless noted, the call rests on the fitted dose curve; in most records, active means well fitted inhibition curve with a large enough effect (not every such curve was filed as active); inconclusive means small, poorly fitted or top-dose-only effect, or another doubt; inactive means no such curve, though single readings can be large or run the other way. Unless noted, on the % scale 0 is the no-effect control and ±100 the full control effect.

SMILES | HPGD block | NPSR antagonist | ALDH1A1 block | PNC inhibitor | IMPase Li cell | IMPase inh
COc1cccc(NC(=O)c2sc(NC(=O)c3ccncc3)nc2C)c1 | . | -14% | . | . | . | .
COc1ccccc1NNC(=O)c1cccnc1Oc1ccccc1 | . | -2% | 14µM* | . | . | .
COc1ccc(C(=O)NC(=S)Nc2ccc(N3CCCC3)cc2)cc1 | . | -2% | 10µM* | . | 9% | .
O=C(c1ccccc1-c1nc(-c2ccc(F)cc2)no1)N1CCCC1 | -6% | -20%[46.1 µM] | ? | -100* | -2%[38.3 µM] | -1
N/C(=N\OC(=O)CCc1ccccc1)c1cccc(Br)c1 | -3% | -6%[46.1 µM] | 12% | ? | 3%[38.3 µM] | -1
COc1ccc(CNC(=S)NCc2ccc(OC)cc2)cc1 | . | 8% | 20µM* | . | -2% | .
CCOC(=O)N/N=C/c1c(C)nn(-c2cccc(C(F)(F)F)c2)c1Cl | -19% | -28% | 16% | -83* | 9% | 8
C=CCn1c(N)c(C(=O)NCCC2=CCCCC2)sc1=S | 14µM* | 17%[46.1 µM] | 3.5µM* | -9 | -5% | 5
O=C(/N=C1/c2ccccc2CN1c1ccccc1)Nc1ccccc1 | -12% | -4% | -9% | -28 | 15% | 5
CCOc1nnc(C)c2c(C)n(-c3cccc(OC)c3)nc12 | -7% | 8%[46.1 µM] | 4% | -106* | -4%[38.3 µM] | -1
O=C(NCc1ccco1)C(c1ccco1)N(Cc1cccs1)C(=O)Cn1nnc2ccccc21 (stereo not drawn) | -16% | -15%[46.1 µM] | 14µM* | -21 | 17% | 21[0.0738 µM]
Cc1cc(S(=O)(=O)Nc2ccc3c(c2)COC3=O)ccc1F | . | -11% | ? | . | 8% | .
O=C1C2C3C=CC(C3)C2C(=O)N1CCCCN1C(=O)C2C3C=CC(C3)C2C1=O (stereo not drawn) | -5% | 17%[46.1 µM] | ? | -13 | -2%[38.3 µM] | 3
CN(C)S(=O)(=O)c1ccc(=S)[nH]c1 | . | 8% | 1µM* | . | 4% | .
COc1ccc(OC)c(-n2c(CNC3CCN(Cc4ccccc4)CC3)nc3ccccc3c2=O)c1 | 0% | -5%[46.1 µM] | 4% | 0 | 5%[38.3 µM] | 7
CCCCCC(=O)NC(NC(=S)N1CCOCC1)C(Cl)(Cl)Cl (stereo not drawn) | -20% | -15%[46.1 µM] | 3% | ? | 21% | ?
CC(C)NC(=O)Cn1cc(C#N)c2cc(Br)ccc21 | -8% | 24%[46.1 µM] | 5% | 55 | 17%[38.3 µM] | 1
O=C(NNC(=S)Nc1ccccc1)Nc1ccccc1 | . | 11% | 14µM* | . | 4% | .
O=c1[nH]c(NCc2ccccc2)nc2c1CCCC2 | 13µM* | 0%[46.1 µM] | -4% | -23 | 5% | -3
Cc1ccc(NC(=O)C2CCN(S(=O)(=O)c3ccc(F)cc3)CC2)cc1 | -6% | -3%[46.1 µM] | 5% | ? | 32%[38.3 µM] | 1
O=C(N/N=C/c1cc([N+](=O)[O-])ccc1O)C12CC3CC(CC(C3)C1)C2 | . | -35% | 0.89µM* | . | 8% | .
CN(C)S(=O)(=O)Nc1ccc2c(c1)OCO2 | ? | 3%[46.1 µM] | 1% | 0 | 1%[38.3 µM] | -15
CC(C)O/N=C1\C(=O)N(c2ccccc2)c2ccccc21 | . | -35% | -1% | . | 10% | .
Cc1ccc(NC(=O)CCC(=O)NNC(=O)c2ccccc2[N+](=O)[O-])c(C)c1 | . | 14% | 11% | . | 1% | .
O=C(CSc1nnc(Cc2cccs2)n1-c1ccc(Cl)cc1)NCc1ccc2c(c1)OCO2 | -15% | ? | ? | 23 | 0%[38.3 µM] | 15
SMILES | HPGD block | NPSR antagonist | ALDH1A1 block | PNC inhibitor | IMPase Li cell | IMPase inh
Cc1cc(C)n2nc(SCc3nnc(SCc4ccccc4Cl)s3)nc2n1 | 28µM* | -4%[46.1 µM] | 8% | ? | -6% | -2
Cc1nn(C(C)C(=O)NNC(=S)Nc2ccc(Cl)cc2)c(C)c1[N+](=O)[O-] (stereo not drawn) | -14% | -15%[46.1 µM] | ? | -10 | 22%[38.3 µM] | 1
Cc1ccc(O)c(N=Nc2ccccc2)n1 | 22µM*! | -22%[46.1 µM] | ? | . | 16% | 16
CC(=O)NN1C(=O)/C(=C/c2ccc(C(C)C)cc2)SC1=S | -30% | 7% | 4µM* | ? | -5% | .
CC(O)CNCCNCc1c(OCc2ccccc2)ccc2ccccc12 (stereo not drawn) | -9% | 7%[46.1 µM] | 28µM* | -9 | 51%[38.3 µM] | 0
CCC(=O)OCCNc1cc(Sc2nc3ccccc3[nH]2)c2nonc2c1[N+](=O)[O-] | 7.1µM* | ? | -20% | 31 | 23% | 22
COc1ccc(NC(=O)CSc2nnc(-c3ccccc3)n2Cc2ccco2)c(OC)c1 | -12% | -13%[46.1 µM] | ? | 16 | 5%[38.3 µM] | 8
Cc1ccc(C(=O)Nc2sc(C)c(C)c2C(=O)c2ccccc2)cc1 | 20µM* | 2% | 10µM* | -28 | 8% | 3
O=C(NCCOC(=O)c1ccc(C(=O)OCCNC(=O)c2ccccc2)o1)c1ccccc1 | 7.9µM* | 2%[46.1 µM] | ? | -10 | -12%[38.3 µM] | -9
CCCC(=O)Nc1ccc(C(=O)N2CCCC2)cc1 | 14µM* | 4%[46.1 µM] | 6% | ? | 23%[38.3 µM] | -2
O=C(CN1CCCC1)Nc1cc(F)ccc1F | . | 13% | 0% | . | 2% | .
CCOC(=S)N/C(=N\S(=O)(=O)c1ccc(C)cc1)c1ccccc1 | 25µM* | -9%[46.1 µM] | 14µM* | 28 | 1% | 0
Clc1ccc(CNC2CCCC2)c(Cl)c1 | -4% | -6%[46.1 µM] | -8% | -17 | 23%[38.3 µM] | 0
CCN(CC)C(=O)c1ccc2c3c(cccc13)C(=O)N(CCc1ccc(OC)c(OC)c1)C2=O | 18µM* | -29%[46.1 µM] | -9% | -13 | 6% | 2
COc1ccccc1CN1C(=O)C(=O)N(Cc2cccc(C)c2)C1=O | . | 17% | -6% | . | 13% | .
Cc1c(C(=O)NCCSCc2ccc(Cl)cc2Cl)cccc1[N+](=O)[O-] | 22µM* | ? | ? | 11 | 23%[38.3 µM] | 4
Cc1ccc(S(=O)(=O)NC(C)(C)CSc2ncccn2)cc1 | . | 14% | 18µM* | . | 2% | .
CC(c1ccon1)N(C)C(=O)c1ccc(OC2CCN(C(=O)C3CC3)CC2)cc1 (stereo not drawn) | . | -6% | 5% | . | 2% | .
Cc1ccc(S(=O)(=O)NC(C)CCc2ccccc2)cc1 (stereo not drawn) | -6% | 4%[46.1 µM] | 25µM* | 21 | -2%[38.3 µM] | ?
Nc1nc(SCC(=O)Nc2cc(S(=O)(=O)N3CCOCC3)ccc2Cl)n[nH]1 | . | 9% | -6% | . | 0% | .
O=C(N/N=C/c1ccc(O)cc1)c1cc(-c2ccc3c(c2)OCO3)n[nH]1 | . | ? | -7% | ? | . | 7

Source: PubChem BioAssay (National Center for Advancing Translational Sciences (NCATS))
